Measured values as given in PubChem BioAssay (EPA / NIEHS).
Results filed as inconclusive are left out. The source made the active and inactive calls. How the source made its calls: active means hit-call score of the fitted dose curve at least 0.9, where 1 is the maximum; inconclusive means response in the unintended direction; inactive means score below 0.9.

experiment: Tanguay_ZF_120hpf_EYE_legacy: (Legacy) Oregon State University Tanguay Lab 120 Hour Post-fertilization zebrafish Assay for Eye Malformation (AID 2283636);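 further: binary presence or absence of eye malformation scored by brightfield in 120 hpf larvae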
Method: Tanguay_ZF_120hpf_legacy is a whole embryo, multiplexed endpoint assay using zebrafish larvae exposed for 120 hours post fertilization on a 96-well plate.Tanguay_ZF_120hpf_EYE_legacy is one of one assay component(s) measured or calculated from the Tanguay_ZF_120hpf_legacy assay. It is designed to make measurements of zebrafish development as detected with brightfield microscopy of developing zebrafish embryos.Data from the assay component Tanguay_ZF_120hpf_EYE_legacy was analyzed into 1 assay endpoints. This assay endpoint, Tanguay_ZF_120hpf_EYE_legacy, was analyzed in the positive analysis fitting direction relative to DMSO as the negative control and baseline of activity. Using a type of morphology reporter, gain-of-signal activity can be used to understand changes in developmentals as they relate to the whole embryo. To generalize the intended target to other relatable targets, this assay endpoint is annotated to the zebrafish development intended target family, where the subfamily is embryonic eye development.
Zebrafish husbandry: Tropical 5D wild-type adult zebrafish were housed in at an approximate density of 1000 per 100 gallon tank at the Sinnhuber Aquatic Research Laboratory, Oregon State University, Corvallis, OR. Each tank was kept at standard laboratory conditions of 28C on a 14-h light/10-h dark photoperiod in fish water consisting of reverse osmosis water supplemented with a commercially available salt (Instant Ocean). Spawning funnels were placed into the tanks the night prior, and embryos were collected and staged. To increase bioavailability, the chorion was enzymatically removed using pronase (63.6mg/ml, >/= 3.5U/mg, Sigma-Aldrich: P5147) at 4 hours post fertilization (hpf) using a custom automated dechorionator.Chemical exposures: Six hpf dechorionated embryos were placed 1 embryo per well in a 96-well plate prefilled with 90 ul of EM using automated embryo placement systems (AEPS). Ten microliters of each row of dilution plate 2 was added to 2 exposure plates. The final DMSO concentration used was 0.64% (vol/vol). Thirty-two embryos were also exposed to 5uM trimethyltin chloride (positive control). Plates were sealed to prevent evaporation and foil covered to reduce light exposure and kept in a 28C incubator. Embryos were statically exposed until 120 hpf. At 24 hpf, embryos were assessed for photomotor response using a custom photomotor response analysis tool (PRAT) and for developmental toxicity endpoints (MO24: mortality at 24 hpf, DP: developmental progression, SM: spontaneous movement, and NC: notochord distortion). At 120 hpf, locomotor activity was measured using Viewpoint Zebralab and assessed for 18 endpoints. Zebrafish acquisition and analysis program (ZAAP), a custom program designed to inventory, acquire, and manage zebrafish data, was used to collect developmental endpoints as either present or absent (i.e., binary responses were recorded). If mortality occurred for an embryo (at either 24 or 120 hpf), the non-mortality endpoints were not measured.

Row | Compound | outcome | AC50
1 | CCOc1cc(C(C)(C)C)ccc1C1COC(c2c(F)cccc2F)=N1 (stereo not given) | inactive | –
2 | CC1(C)C(C=C(Cl)Cl)C1C(=O)OC(C#N)c1cccc(Oc2ccccc2)c1 (stereo not given) | – | 1.82 µM (active)
3 | CC(C)N1C(=O)c2ccccc2NS1(=O)=O | inactive | –
4 | COC(=O)N(C(=O)N1CO[C@@]2(C(=O)OC)Cc3cc(Cl)ccc3C2=N1)c1ccc(OC(F)(F)F)cc1 | inactive | –
5 | COc1cc(OC)nc(NC(=O)NS(=O)(=O)c2ncccc2OCC(F)(F)F)n1 | inactive | –
6 | CC1(C)C(C(=O)OC(C#N)c2cccc(Oc3ccccc3)c2)C1(C)C (stereo not given) | inactive | –
7 | CO/N=C(/C1=NOCCO1)c1ccccc1Oc1ncnc(Oc2ccccc2Cl)c1F | inactive | –
8 | C=CCOC(=O)C(C)(C)OC(=O)c1cc(-n2c(=O)cc(C(F)(F)F)n(C)c2=O)ccc1Cl | inactive | –
9 | N#CN=C1SCCN1Cc1ccc(Cl)nc1 | inactive | –
10 | COc1ccc(-c2ccccc2)cc1NNC(=O)OC(C)C | inactive | –
11 | Nc1c(Cl)c(F)nc(OCC(=O)O)c1Cl | inactive | –
12 | Cc1cnc(C2=NC(C)(C(C)C)C(=O)N2)c(C(=O)O)c1 (stereo not given) | inactive | –
13 | COC(=O)NS(=O)(=O)c1ccc(N)cc1 | inactive | –
14 | Cc1cc(C)nc(Nc2ccccc2)n1 | inactive | –
15 | CC(C)NC(=O)N1CC(=O)N(c2cc(Cl)cc(Cl)c2)C1=O | inactive | –
16 | CCN(CC)c1nc(C)cc(OP(=S)(OC)OC)n1 | inactive | –
17 | O=C(Nc1ccccc1-c1ccc(Cl)cc1)c1cccnc1Cl | inactive | –
18 | Cc1c(COC(=O)[C@@H]2[C@H](/C=C(\Cl)C(F)(F)F)C2(C)C)cccc1-c1ccccc1 | inactive | –
19 | CCOc1nc(C(Cl)(Cl)Cl)ns1 | inactive | –
20 | N#Cc1c(Cl)cccc1Cl | inactive | –

Row | Compound | outcome | AC50
21 | CS(=O)(=O)c1ccc(C(=O)C2C(=O)CCCC2=O)c([N+](=O)[O-])c1 | inactive | –
22 | CC(C)Nc1nc(Cl)nc(NC(C)C)n1 | inactive | –
23 | CCN(CC)C(=O)C(C)Oc1cccc2ccccc12 (stereo not given) | inactive | –
24 | N#Cc1c[nH]cc1-c1cccc2c1OC(F)(F)O2 | inactive | –
25 | CCOC(=O)C(C)OC(=O)c1cc(Oc2ccc(C(F)(F)F)cc2Cl)ccc1[N+](=O)[O-] (stereo not given) | inactive | –
26 | COc1cc(Cl)c(OC)cc1Cl | inactive | –
27 | Cc1ccc(N=CN(C)C=Nc2ccc(C)cc2C)c(C)c1 | inactive | –
28 | CCCCC(C#N)(Cn1cncn1)c1ccc(Cl)cc1 (stereo not given) | – | 49.4 µM (active)
29 | CN=C=S | inactive | –
30 | CNC(=O)N(C)c1nnc(C(C)(C)C)s1 | inactive | –
31 | COCc1cnc(C2=NC(C)(C(C)C)C(=O)N2)c(C(=O)O)c1 (stereo not given) | inactive | –
32 | CCNP(=S)(OC)O/C(C)=C/C(=O)OC(C)C (stereo not given) | inactive | –
33 | COC(=O)NC(=S)Nc1ccccc1NC(=S)NC(=O)OC | inactive | –
34 | Clc1nc(Cl)nc(Nc2ccccc2Cl)n1 | inactive | –
35 | Nc1cnn(-c2ccccc2)c(=O)c1Cl | inactive | –
36 | CC(C)Oc1cccc(NC(=O)c2ccccc2C(F)(F)F)c1 | – | 15.5 µM (active)
37 | CCC(C)n1c(=O)[nH]c(C)c(Br)c1=O (stereo not given) | inactive | –
38 | CNC(=O)Oc1cccc2ccccc12 | inactive | –
39 | CC(C)(C)C(=O)C(Oc1ccc(Cl)cc1)n1cncn1 (stereo not given) | inactive | –
40 | CCOP(=O)(OCC)Oc1nc(Cl)c(Cl)cc1Cl | inactive | –
